Only some compounds are listed: those with a hit (about 11% of all), similar ones and a draw of the others.
G9a inh – G9a (human) methyltransferase inhibition | G9a H3K9 monomethylation, AlphaScreen, 2 h | Potency, µM (doses to about 102 µM), without a hit: at the highest dose activity, negative = inhibition, actives largely listed as inhibitors | 350,000 compounds, 8.8% hits; further: potency means the concentration at half of the fitted maximal effect; on the % scale 0 is the no-effect control and ±100 the full control effect; nearly all actives have a fitted effect of over 75% in size
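Step 1: enzyme (final 20 nM) with compound, 15 min RT. Step 2: substrate peptide 500 nM and SAM 20 uM, 2 h RT. Step 3: anti-H3K9me1 antibody and AlphaScreen beads, 10 min, then plate read.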
PI5P4Ka inh – PI5P4K alpha (human) kinase inhibition | P48426 | 330,000 compounds, 1.2% hits | PI5P4Kalpha enzyme, ADP-Glo luminescence, 60 min; active compounds read low | AID 652105 | max response, %; active means max response of -50% or lower; inconclusive means between -30% and -50%; inactive means -30% or higher; further: value at the top dose of about 77 µM; on the % scale 0 is the no-effect control and ±100 the full control effect
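Compounds were pin-transferred onto PI5P4Kalpha and substrate in HEPES pH 7.4 buffer with EGTA, CHAPS and 5% DMSO. ATP (5 microM final) started the reaction, which ran 60 minutes at room temperature before ADP-Glo detection.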
BAZ2B block – blocks human BAZ2B. 360,000 compounds, 4.4% hits. AlphaScreen BAZ2B-H3K14Ac peptide displacement. Potency, µM (series often up to 114 µM), without a hit: at the top dose activity change, negative = inhibition, actives largely listed as inhibitors. Q9UIF8; further: potency means the concentration at half of the fitted maximal effect; on the % scale 0 is the no-effect control and ±100 the full control effect; nearly all actives have a fitted effect of over 60% in size
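Protein-peptide AlphaScreen: BAZ2B 50 nM, b-H3K14Ac 50 nM, 1x PBS pH 7.4 + 0.01% Tween-20. Preincubation 30 min RT; cpd 30 min RT (top 110 uM); beads 20 min RT, light-protected.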
HP1b binding inh – inhibitors of HP1-beta chromodomain binding to methylated histone tails. Potency, µM (doses to about 114 µM), for the others: at the top dose activity change, negative = inhibition, hits mostly inhibitors. AID 540317. P83916. AlphaScreen HP1-beta / biotin-H3K9me3 peptide binding. 390,000 compounds, 0.56% hits; further: potency means the concentration at half of the fitted maximal effect; nearly all actives have a fitted effect of over 70% in size
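HP1-beta protein (50 nM final) preincubated 30 min at room temperature with biotinylated H3(1-18)K9me3 peptide (50 nM) in PBS pH 7.4, 0.01% Tween-20, then compound added for 30 min. AlphaScreen streptavidin donor/nickel chelate acceptor beads (10 ug/mL final), 30 min dark, luminescence read.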
JMJD2A Tudor inh – blocks the human JMJD2A Tudor domain. O75164. AlphaScreen JMJD2A-Tudor / H3K4me3 peptide binding. Potency, µM (highest dose often 114 µM), without a hit: at the top dose activity change, negative = inhibition, usual class: inhibitors. 390,000 compounds, 4.4% hits. AID 504339; further: potency means the concentration at half of the fitted maximal effect; on the % scale 0 is the no-effect control and ±100 the full control effect; nearly all actives have a fitted effect of over 50% in size
L3MBTL1 block – L3MBTL1 (human) inhibition | Q9Y468 | AlphaScreen L3MBTL1–H3K9me1 peptide binding | Potency, µM (top dose mostly 57.1 µM), for the others: at the highest dose activity, negative = inhibition, actives largely listed as inhibitors | 230,000 compounds, 0.66% hits | AID 485360; further: potency means the concentration at half of the fitted maximal effect; on the % scale 0 is the no-effect control and ±100 the full control effect; nearly all actives have a fitted effect of over 60% in size
Target sequence (Q9Y468 whole entry, looked up): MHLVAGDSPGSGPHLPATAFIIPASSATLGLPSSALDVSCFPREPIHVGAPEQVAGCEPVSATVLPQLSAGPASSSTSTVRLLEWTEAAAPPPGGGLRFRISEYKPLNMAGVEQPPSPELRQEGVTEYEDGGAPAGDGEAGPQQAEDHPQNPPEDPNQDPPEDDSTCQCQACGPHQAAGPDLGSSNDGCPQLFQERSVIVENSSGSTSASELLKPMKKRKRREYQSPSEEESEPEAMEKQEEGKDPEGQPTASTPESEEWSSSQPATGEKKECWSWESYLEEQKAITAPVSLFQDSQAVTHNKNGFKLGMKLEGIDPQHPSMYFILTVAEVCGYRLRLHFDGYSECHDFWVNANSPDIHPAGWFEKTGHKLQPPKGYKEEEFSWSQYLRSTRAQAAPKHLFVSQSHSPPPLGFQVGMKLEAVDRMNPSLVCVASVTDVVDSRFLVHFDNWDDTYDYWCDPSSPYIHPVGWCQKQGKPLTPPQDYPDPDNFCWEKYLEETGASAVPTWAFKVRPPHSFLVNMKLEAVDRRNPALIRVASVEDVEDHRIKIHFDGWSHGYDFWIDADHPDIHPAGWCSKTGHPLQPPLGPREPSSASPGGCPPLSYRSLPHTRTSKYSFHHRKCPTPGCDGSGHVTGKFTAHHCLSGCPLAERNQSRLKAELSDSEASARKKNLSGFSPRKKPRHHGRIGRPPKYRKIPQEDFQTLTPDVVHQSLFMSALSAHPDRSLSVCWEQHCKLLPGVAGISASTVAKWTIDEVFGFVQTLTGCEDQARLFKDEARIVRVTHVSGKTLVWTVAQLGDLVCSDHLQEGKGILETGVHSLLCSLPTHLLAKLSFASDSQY
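L3MBTL1 (50 nM) pre-complexed 30 min with biotinylated H3(1-15)K9me1 peptide (75 nM), then compounds added for 30 min at room temperature; AlphaScreen streptavidin donor/nickel chelate acceptor beads (10 ug/mL final) read after 30 min dark incubation.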
An asterisk follows results filed as active; ? = inconclusive; / = no result shown; [ ] = remark or other dose. Unless noted, the call rests on the fitted dose curve; in most records, active means well fitted inhibition curve with a large enough effect; inconclusive means small, poorly fitted or top-dose-only effect; inactive means no such curve, though single readings can be large or run the other way.

SMILES	G9a inh	PI5P4Ka inh	BAZ2B block	HP1b binding inh	JMJD2A Tudor inh	L3MBTL1 block
Cc1cc(-c2csc(NC(=O)c3ccc(=O)n(C)n3)n2)c(C)n1CC1CCCO1 (centres undefined)	?	-3.4	?	25.8%	-24.3%	-3.7%
CCOc1ccc(NC(=O)c2ccc(OC)cc2)cc1	/	/	2.5%	49.8%	-10.3%	8.6%
CCOC(=O)c1c(NC(=O)c2cc(CC)on2)sc(C)c1C	7.08µM*	/	1.4%	?	-1.7%	/
Cc1cc(O)c(/C=N/Nc2ccccc2Cl)c(=O)o1	1.41µM*	0.1	-3.9%	16.5%	56.2µM*	-0.9%
O=C(O)c1cc(N/N=C/c2ccc3c(c2)OCCO3)ccc1Cl	?	?	-35.8%	18.8%	-12.3%	?
COc1cccc(OC)c1OCCCNC1CCCC1	/	4.1	?	?	25.1µM*	10.8%
CS(=O)(=O)N1CCc2cc(C(=O)Nc3cccc(F)c3)ccc21	-2.3%[59 µM]	/	0.8%	0.9%	-26.1%	/
COc1ccccc1N1CCN(CC(=O)N2N=CCC2c2ccccc2)CC1 (centres undefined)	11.7%[59 µM]	-4.6	2.0%	18.9%	-11.8%	?
O=c1c2c(C(F)(F)F)cc(C(F)(F)F)nc2[nH]n1-c1ccccc1	7.94µM*	/	?	-22.6%	?	/
COc1ccccc1NC(=O)c1ccc(S(=O)(=O)NCc2ccco2)cc1	-16.9%	5.6	-37.4%	26.7%	-28.2%	/
Cc1ccc(C)c(OCCCNC2CCCC2)c1C	7.08µM*	-5.7	?	?	0.794µM*	-10.4%
O=C(Nc1ccccc1F)c1cc(-c2ccco2)nc2ccccc12	/	?	/	-12.7%	?	/
CC(=O)OC1CC(OC(C)=O)[C@]2(C)C(CC(=O)[C@]3(C)C2CC[C@@]2(C)C(C(=O)O)OC(=O)C4OC423)C1(C)C (some centres undefined)	-35.9%[2.33 µM]	/	/	/	/	/
CCc1ccc(-n2nc(C)c3c(C(=O)Nc4cc(C)c(Cl)cc4OC)cc(C)nc32)cc1	-2.3%[59 µM]	/	12.4%[57.1 µM]	42.4%	26.9%	/
COC(=O)c1ccc(NC(=S)NCC2CC2)cc1	0.2%[12.7 µM]	2.0	-3.5%	37.7%	-8.1%	2.1%
CCn1cc(C(=O)OCC(=O)Nc2ccc(F)cc2F)c(=O)c2ccc(C)nc21	?	/	-6.1%	45.5%	-16.0%	/
CCOc1ccc(CCNC(=O)Cn2nc(CC)n3c(cc4c(OC)cccc43)c2=O)cc1OCC	37.8%[59 µM]	/	28.7%	42.0%	-1.8%	/
Cc1noc(NS(=O)(=O)c2ccc(NC(=O)CC34CC5CC(CC(Br)(C5)C3)C4)cc2)c1C	70.8µM*	1.1	-38.5%	39.1%	-18.3%[57.1 µM]	3.5%
COc1ccc(N(C)S(=O)(=O)c2cccc(C(=O)NC3=NCCS3)c2)cc1	70.8µM*	-3.6	13.5%	16.5%	-14.3%	-0.9%
O=[N+]([O-])c1ccc(N2CCN(CC3CCCCC3)CC2)cc1	-10.4%[0.501 µM]	2.2	56.2µM*	?	17.8µM*	0.8%[2.29 µM]
CCOc1ccccc1CNC(=O)C1=C(C)C(=O)OC12CCN(C(C)=O)CC2	0.5%[59 µM]	/	6.6%	35.5%	6.3%	/
Cc1csc2nc(-c3cccc(NC(=O)c4c(F)cccc4F)c3)cn12	1.1%[59 µM]	/	-25.3%	6.6%[57 µM]	?	/
CN(C)c1ccc(C(=O)/C=C/c2ccco2)cc1	12.6µM*	?	50.1µM*	-49.8%	-29.8%	-9.6%
c1ccc(CN2CCN(c3nc(N4CCOCC4)c4ccccc4n3)CC2)cc1	/	9.2	/	111.0%	-9.4%[57.1 µM]	/
Cc1cc(C(=O)CN2C(=O)NC(c3ccccc3)(c3ccccc3)C2=O)c(C)n1Cc1ccco1	-37.3%[59 µM]	-4.4	-35.7%	?	-26.4%	-28.5%
SMILES	G9a inh	PI5P4Ka inh	BAZ2B block	HP1b binding inh	JMJD2A Tudor inh	L3MBTL1 block
CCN(CC)C(c1ccc(F)cc1)c1nnnn1C1CCCCC1 (centres undefined)	89.1µM*	-0.1	-30.6%	31.6%	7.4%	3.4%
CC(=O)NNc1nc(-c2ccc(C)cc2)cs1	31.6µM*	12.2	-19.1%	15.5%	-11.3%[11.4 µM]	-3.7%
Cc1ccc(NC(=O)c2cc(C(C)(C)C)nn2Cc2ccccc2)cc1	/	1.1	0.8%	33.3%	-8.3%	11.1%
COc1ccccc1N1CCN(CC(=O)Nc2cccc(F)c2)CC1	24.2%[59 µM]	10.1	5.4%	17.7%	-10.4%	2.2%
CCOC(=O)c1cc(-c2ccccc2)n(CCC(=O)Nc2nc3c(C)cccc3s2)c1C	-39.4%[59 µM]	/	-31.6%	-0.9%	?	/
Cc1ccc(S(=O)(=O)NN=C2C(=O)C3CCC2C3Cl)cc1 (centres undefined)	/	6.9	/	49.1%	?	/
CC(C)(C)n1cnc2cc(NC(=O)c3ccccc3)ccc21	-4.2%	2.6	-4.3%	26.5%	-16.3%	-2.0%
COC(=O)c1c(NC(=S)NN2CCN(C)CC2)sc2c1CCC(C)C2 (centres undefined)	44.7µM*	8.4	?	?	?	-28.2%
COc1cccc2cc(-c3csc(-c4ccc(Cl)cc4)n3)c(=O)oc12	3.8%[59 µM]	/	1.2%	23.4%	-7.7%	/
C[C@H](NC(=O)c1ccco1)C(=O)Nc1nnc(SCc2ccccc2)s1	/	-4.5	/	25.6%	0.0%	-4.8%
CC1CCN(C(c2ccc(N(C)C)cc2)c2nnnn2C(C)(C)C)CC1 (centres undefined)	?	2.6	50.1µM*	?	56.2µM*	/
COc1ccc(NC(=O)C(c2ccccc2F)n2c(=O)c(-c3ccco3)nc3ccccc32)cc1 (centres undefined)	/	-14.7	/	/	/	/
O=c1c2ccccc2nc2n1C(CBr)CS2 (centres undefined)	?	-1.2	-21.7%	14.5%	-13.4%	-1.0%[11.4 µM]
COc1ccc(C)cc1NC(=O)CSc1nnc(-c2ccco2)n1Cc1ccco1	56.2µM*	-0.6	-35.6%	-18.6%	?	-13.8%
CCOC(=O)CSc1nc2cc(OC)c(OC)cc2c2nc(-c3ccccc3)nn12	3.6%[59 µM]	/	/	14.4%	-12.3%	/
COC(=O)NC(NC(=S)Nc1ccc([N+](=O)[O-])cc1)C(Cl)(Cl)Cl (centres undefined)	10µM*	0.5	-12.5%	-9.9%	?	?
O=C(Cn1ncc2c1-c1ccccc1OC2)N1CCc2ccccc21	4.9%	-6.1	-1.4%	32.9%	-6.2%	-11.7%
COc1ccc(-n2cc(-c3ccc(Cl)cc3)[nH]c2=S)cc1	/	-4.8	-2.0%	47.0%	0.0%	-3.7%
[C-]#[N+][C@H](O[C@@H]1O[C@H](CO)[C@@H](O)[C@H](O)[C@H]1O)c1ccccc1	/	4.4	/	38.0%	-10.2%	/
Fc1ccc(-c2n[nH]c(=S)n2CC2CCCO2)cc1 (centres undefined)	2.82µM*	5.0	-37.4%	6.2%	-3.8%[11.4 µM]	/
CCCC[n+]1c(C)sc2cc(OC)ccc21	?	-7.0	-35.5%	49.6%	15.8µM*	-0.8%
